This is an account of results in PubChem BioAssay (EPA / NIEHS).

Broadly, the AC50 is the concentration giving half of the maximal activity seen.

Each structure is given as a SMILES string. Results filed as inconclusive are left out. Activity calls are given as the source filed them. Rule for the calls, unless noted: active = hit-call score of the fitted dose curve at least 0.9, where 1 is the maximum; inconclusive = response in the unintended direction; inactive = score below 0.9.

The target in assay [1] is Cytochrome P450 3A4 (Homo sapiens) (UniProt P08684). Description: NVS_ADME_hCYP3A4: NovaScreen (NVS) CYP450-related Enzyme Activity (ADME) Assay for human CYP3A4 (AID 2283110). Summed up:
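Activity is derived from decreased fluorescence intensity relative to acetonitrile, measured 0.33 hour after dosing insect-cell-expressed CYP3A4 in a cell-free format. Screening used 10 uM in duplicate before concentration-response follow-up.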

Assay [2] has as its target rat CYP2A1, Cyp2a1 (gene 24894) (UniProt P11711). In words: NVS_ADME_rCYP2A1: NovaScreen (NVS) CYP450-related Enzyme Activity (ADME) Assay for rat CYP2A1 (AID 2283114; active = hit-call score of the fitted dose curve at least 0.9, where 1 is the maximum; inactive = score below 0.9). An outline of the steps: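 Cell-free fluorescence enzyme-activity read on recombinant rat CYP2A1, taken 0.75 h post-dosing. Compounds were screened in duplicate at 10 uM, then hits tested in concentration series (max 20 uM); inhibition scored relative to acetonitrile baseline.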

Assay [3] concerns the target rat CYP2C13, Cyp2c13 (gene 171521) (UniProt P20814). In words: NVS_ADME_rCYP2C13: NovaScreen (NVS) CYP450-related Enzyme Activity (ADME) Assay for rat CYP2C13 (AID 2283121). An outline of the steps:
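Inhibition is read as decreased fluorescent product formation, referenced to acetonitrile vehicle. Cell-free recombinant rat Cyp2c13 reaction ran 0.75 hour; compounds first at 10 uM in duplicate, then concentration series for actives.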

Assay [4] concerns the target sheep Cyclooxygenase-2 (Cox2), PTGS2 (gene 443460) (UniProt P79208). Description: NVS_ENZ_oCOX2: NovaScreen (NVS) Enzymatic Assay for sheep Cyclooxygenase-2 (Cox2) (AID 2283231). Summed up: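 Ovine placental enzyme, cell-free; chemical added, 0.66 h, absorbance (colorimetric). Screen 25 uM in duplicate; ≥threshold hits titrated, top 50 uM. Inhibition = signal loss vs DMSO.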

In assay [5] the target is human Beta-secretase (BACE), BACE1 (gene 23621) (UniProt P56817). In words: NVS_ENZ_hBACE: NovaScreen (NVS) Enzymatic Assay for human Beta-secretase (BACE) (AID 2283140).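 Note: hits are inhibitors that reduce fluorescent substrate signal versus DMSO.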 Summed up: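 SF9-expressed enzyme, cell-free; fluorescent substrate readout after 1 h. Screened at 25 uM single concentration, duplicate; hits retested in concentration series. Activity relative to DMSO baseline, loss-of-signal.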
Sequence of human Beta-secretase (BACE), BACE1 (gene 23621) (P56817 whole entry, looked up): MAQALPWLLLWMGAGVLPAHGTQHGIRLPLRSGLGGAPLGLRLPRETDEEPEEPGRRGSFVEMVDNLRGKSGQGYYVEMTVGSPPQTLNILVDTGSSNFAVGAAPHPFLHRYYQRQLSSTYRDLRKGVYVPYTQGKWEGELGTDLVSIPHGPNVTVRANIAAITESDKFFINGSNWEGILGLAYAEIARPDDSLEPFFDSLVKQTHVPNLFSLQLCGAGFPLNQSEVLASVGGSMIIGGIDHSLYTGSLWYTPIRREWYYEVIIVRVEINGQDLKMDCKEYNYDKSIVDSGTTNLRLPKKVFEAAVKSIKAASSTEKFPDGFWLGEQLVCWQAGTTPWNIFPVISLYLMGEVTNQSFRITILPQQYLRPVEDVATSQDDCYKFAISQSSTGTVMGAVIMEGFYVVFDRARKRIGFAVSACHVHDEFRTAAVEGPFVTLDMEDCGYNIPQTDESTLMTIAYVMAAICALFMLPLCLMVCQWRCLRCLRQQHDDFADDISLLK

For assay [6], the target named is human Dual Specificity Protein Phosphatase 3 (DUSP3), DUSP3 (gene 1845) (UniProt P51452). Description: NVS_ENZ_hDUSP3: NovaScreen (NVS) Enzymatic Assay for human Dual Specificity Protein Phosphatase 3 (DUSP3) (AID 2283152).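 Note: phosphatase activity of recombinant human DUSP3 on a fluorogenic substrate without cells.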 An outline of the steps:
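Cell-free fluorescence-intensity enzyme activity assay with recombinant protein and substrate; loss of signal fitted relative to DMSO baseline. Primary screen in duplicate at 25 uM, actives then run in concentration series; measured 0 h after dosing.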

The target of assay [7] is human Phosphoinositide 3-kinase alpha (PI3Ka), PIK3CA (gene 5290) (UniProt P42336). Description: NVS_ENZ_hPI3Ka: NovaScreen (NVS) Enzymatic Assay for human Phosphoinositide 3-kinase alpha (PI3Ka) (AID 2283196). Summed up:
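Chemicals were first screened at 25 uM in duplicate, then hits were run as concentration series up to 50 uM. Enzyme activity was measured by fluorescence after mobility-shift separation, with loss of signal relative to DMSO taken as activity.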

Assay [8] has as its target guinea pig Leukotriene D4 Receptor (LTD4), CYSLTR1 (gene 100135514) (UniProt Q2NNR5). Description: NVS_GPCR_gLTD4: NovaScreen (NVS) G Protein-Coupled Receptor Assay for guinea pig Leukotriene D4 Receptor (LTD4) (AID 2283248). An outline of the steps: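 Guinea pig lung membrane preparation; bound radioligand measured by filter scintillation after 1 h, loss of signal versus DMSO marking displacement. Compounds tested at 25 uM in duplicate, hits retested to max 50 uM.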

Assay [9] deals with Mitogen-activated protein kinase 3 (Homo sapiens) (UniProt P27361). Description: NVS_ENZ_hMAPK3: NovaScreen (NVS) Enzymatic Assay for human Mitogen-Activated Protein Kinase 3 (MAPK 3) (AID 2283177). Summed up:
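Chemicals were first tested in duplicate at 25 uM, with hits re-run as concentration series (max 50 uM). Recombinant enzyme activity, measured 1 h post-dose in a cell-free format, was read by fluorescence/mobility shift relative to DMSO.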

For assay [10], the target named is Tyrosine-protein phosphatase non-receptor type 11 (Homo sapiens) (UniProt Q06124). In words: NVS_ENZ_hPTPN11: NovaScreen (NVS) Enzymatic Assay for human Protein Tyrosine Phosphatase Non-receptor Type 11 (PTPN11) (AID 2283202). Summed up:
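Compounds first tested in duplicate at 25 uM; those reaching ~30% inhibition rerun in singleton concentration-response, top 50 uM. Phosphatase activity measured after 0.5 h by fluorescence with mobility-shift separation, relative to DMSO.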

In assay [11] the target is Tyrosine-protein phosphatase non-receptor type 12 (Homo sapiens) (UniProt Q05209). Description: NVS_ENZ_hPTPN12: NovaScreen (NVS) Enzymatic Assay for human Protein Tyrosine Phosphatase Non-receptor Type 12 (PTPN12) (AID 2283204). An outline of the steps: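 Single-concentration duplicates (25 uM) preceded singleton concentration-response up to 50 uM for chemicals passing threshold. Cell-free recombinant PTPN12 activity was read 1.33 h after dosing via fluorescence after mobility-shift separation; loss of signal versus DMSO.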

The target of assay [12] is human Vascular Endothelial Growth Factor Receptor 3 (VEGFR3), FLT4 (gene 2324) (UniProt P35916). In words: NVS_ENZ_hVEGFR3: NovaScreen (NVS) Enzymatic Assay for human Vascular Endothelial Growth Factor Receptor 3 (VEGFR3) (AID 2283229). An outline of the steps: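 Chemicals first run in duplicate at 25 uM, with actives re-tested in concentration series to a top of 50 uM. Recombinant VEGFR3 activity measured after 1 h via fluorescence with mobility-shift product separation; inhibition fitted relative to DMSO.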

Assay [13] deals with human Vascular Endothelial Growth Factor Receptor 2 (VEGFR2), KDR (gene 3791) (UniProt P35968). Description: NVS_ENZ_hVEGFR2: NovaScreen (NVS) Enzymatic Assay for human Vascular Endothelial Growth Factor Receptor 2 (VEGFR2) (AID 2283230). Summed up: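 Cell-free recombinant VEGFR2 kinase, fluorescent substrate with electrophoretic mobility-shift separation; read 1 h after dosing. Screened at 25 uM in duplicate, hits to concentration-response up to 50 uM; loss-of-signal versus DMSO.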

Assay [14] has as its target sheep Cyclooxygenase-1 (Cox1), PTGS1 (gene 443551) (UniProt P05979). Description: NVS_ENZ_oCOX1: NovaScreen (NVS) Enzymatic Assay for sheep Cyclooxygenase-1 (Cox1) (AID 2283239).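 Note: actives reduce cyclooxygenase activity so potencies are for inhibitors.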 An outline of the steps: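 Tested in duplicate at 25 uM, then in concentration series if active, against seminal vesicle extract from sheep. Enzyme activity was measured colorimetrically at 0.66 hour and normalised to DMSO.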

Sequence of sheep Cyclooxygenase-2 (Cox2), PTGS2 (gene 443460) (P79208 whole entry, looked up): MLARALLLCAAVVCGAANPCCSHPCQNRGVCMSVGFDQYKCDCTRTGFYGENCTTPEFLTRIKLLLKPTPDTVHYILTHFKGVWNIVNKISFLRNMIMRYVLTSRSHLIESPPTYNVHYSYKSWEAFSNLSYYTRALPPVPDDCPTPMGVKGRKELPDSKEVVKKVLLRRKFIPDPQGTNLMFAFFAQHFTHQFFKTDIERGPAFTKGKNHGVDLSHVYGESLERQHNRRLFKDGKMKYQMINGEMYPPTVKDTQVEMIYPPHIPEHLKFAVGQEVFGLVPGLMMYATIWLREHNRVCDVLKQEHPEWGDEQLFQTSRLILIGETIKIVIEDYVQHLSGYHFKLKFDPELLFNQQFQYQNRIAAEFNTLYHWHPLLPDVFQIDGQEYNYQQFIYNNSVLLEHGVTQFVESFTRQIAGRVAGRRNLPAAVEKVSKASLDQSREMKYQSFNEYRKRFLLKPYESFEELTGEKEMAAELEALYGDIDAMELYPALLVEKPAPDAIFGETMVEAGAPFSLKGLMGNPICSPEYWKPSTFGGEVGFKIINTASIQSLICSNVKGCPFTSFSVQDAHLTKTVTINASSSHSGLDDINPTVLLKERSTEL
Sequence of human Phosphoinositide 3-kinase alpha (PI3Ka), PIK3CA (gene 5290) (P42336 whole entry, looked up): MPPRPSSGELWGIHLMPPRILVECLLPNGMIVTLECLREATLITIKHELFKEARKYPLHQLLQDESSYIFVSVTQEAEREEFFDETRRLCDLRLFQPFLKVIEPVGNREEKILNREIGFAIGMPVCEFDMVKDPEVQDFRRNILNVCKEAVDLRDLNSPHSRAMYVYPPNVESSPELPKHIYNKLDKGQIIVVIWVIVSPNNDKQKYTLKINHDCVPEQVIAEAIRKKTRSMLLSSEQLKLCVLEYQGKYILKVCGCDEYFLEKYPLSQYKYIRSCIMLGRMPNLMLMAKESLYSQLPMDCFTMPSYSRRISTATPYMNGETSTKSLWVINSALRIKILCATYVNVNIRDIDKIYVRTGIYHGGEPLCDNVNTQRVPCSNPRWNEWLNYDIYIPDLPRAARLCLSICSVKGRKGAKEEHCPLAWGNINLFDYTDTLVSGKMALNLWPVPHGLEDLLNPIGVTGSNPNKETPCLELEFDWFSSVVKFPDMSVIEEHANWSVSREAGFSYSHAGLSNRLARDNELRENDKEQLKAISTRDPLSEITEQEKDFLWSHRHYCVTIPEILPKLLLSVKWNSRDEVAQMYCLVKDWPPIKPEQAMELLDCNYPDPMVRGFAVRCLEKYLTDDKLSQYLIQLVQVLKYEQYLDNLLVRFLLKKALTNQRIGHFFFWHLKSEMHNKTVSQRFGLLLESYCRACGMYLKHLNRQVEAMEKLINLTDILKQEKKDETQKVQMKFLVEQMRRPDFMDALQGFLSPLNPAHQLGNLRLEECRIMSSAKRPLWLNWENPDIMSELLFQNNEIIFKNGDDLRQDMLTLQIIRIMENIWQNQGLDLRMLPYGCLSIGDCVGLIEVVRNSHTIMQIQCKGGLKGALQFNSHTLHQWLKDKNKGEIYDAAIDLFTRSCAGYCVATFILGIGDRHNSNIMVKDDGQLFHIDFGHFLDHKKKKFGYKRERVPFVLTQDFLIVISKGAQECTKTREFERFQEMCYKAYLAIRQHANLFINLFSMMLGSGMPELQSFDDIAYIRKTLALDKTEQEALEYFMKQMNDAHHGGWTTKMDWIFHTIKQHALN
Sequence of sheep Cyclooxygenase-1 (Cox1), PTGS1 (gene 443551) (P05979 whole entry, looked up): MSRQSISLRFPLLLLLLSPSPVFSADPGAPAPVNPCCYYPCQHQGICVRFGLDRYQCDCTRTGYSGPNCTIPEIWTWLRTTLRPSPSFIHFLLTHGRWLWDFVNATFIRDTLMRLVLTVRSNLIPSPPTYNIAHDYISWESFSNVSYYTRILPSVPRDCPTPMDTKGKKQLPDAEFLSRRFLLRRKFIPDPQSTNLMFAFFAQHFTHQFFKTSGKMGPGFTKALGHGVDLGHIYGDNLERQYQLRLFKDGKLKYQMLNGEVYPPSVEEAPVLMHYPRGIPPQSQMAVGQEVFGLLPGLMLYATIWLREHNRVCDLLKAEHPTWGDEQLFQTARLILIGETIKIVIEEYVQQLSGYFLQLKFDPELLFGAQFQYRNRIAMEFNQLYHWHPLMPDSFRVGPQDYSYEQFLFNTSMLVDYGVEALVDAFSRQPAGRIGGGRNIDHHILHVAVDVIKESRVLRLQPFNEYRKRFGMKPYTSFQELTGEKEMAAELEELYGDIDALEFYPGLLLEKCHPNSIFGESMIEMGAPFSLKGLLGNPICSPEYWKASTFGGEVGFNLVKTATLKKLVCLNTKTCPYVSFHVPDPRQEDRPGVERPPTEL
Sequence of human Dual Specificity Protein Phosphatase 3 (DUSP3), DUSP3 (gene 1845) (P51452 whole entry, looked up): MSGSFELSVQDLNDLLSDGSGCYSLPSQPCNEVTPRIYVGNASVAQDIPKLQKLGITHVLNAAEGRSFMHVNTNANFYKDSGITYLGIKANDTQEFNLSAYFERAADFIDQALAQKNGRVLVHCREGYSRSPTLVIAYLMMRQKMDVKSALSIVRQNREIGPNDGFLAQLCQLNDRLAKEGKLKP
Sequence of guinea pig Leukotriene D4 Receptor (LTD4), CYSLTR1 (gene 100135514) (Q2NNR5 whole entry, looked up): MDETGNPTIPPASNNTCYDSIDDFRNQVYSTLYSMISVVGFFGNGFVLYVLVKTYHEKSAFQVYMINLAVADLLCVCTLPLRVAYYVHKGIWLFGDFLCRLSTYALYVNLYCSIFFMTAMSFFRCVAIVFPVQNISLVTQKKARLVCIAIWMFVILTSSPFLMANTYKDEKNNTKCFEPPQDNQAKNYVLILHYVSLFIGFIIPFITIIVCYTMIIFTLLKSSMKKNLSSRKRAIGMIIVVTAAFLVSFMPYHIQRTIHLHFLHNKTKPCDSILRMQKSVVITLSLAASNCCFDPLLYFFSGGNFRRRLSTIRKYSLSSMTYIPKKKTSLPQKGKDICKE
Sequence of rat CYP2A1, Cyp2a1 (gene 24894) (P11711 whole entry, looked up): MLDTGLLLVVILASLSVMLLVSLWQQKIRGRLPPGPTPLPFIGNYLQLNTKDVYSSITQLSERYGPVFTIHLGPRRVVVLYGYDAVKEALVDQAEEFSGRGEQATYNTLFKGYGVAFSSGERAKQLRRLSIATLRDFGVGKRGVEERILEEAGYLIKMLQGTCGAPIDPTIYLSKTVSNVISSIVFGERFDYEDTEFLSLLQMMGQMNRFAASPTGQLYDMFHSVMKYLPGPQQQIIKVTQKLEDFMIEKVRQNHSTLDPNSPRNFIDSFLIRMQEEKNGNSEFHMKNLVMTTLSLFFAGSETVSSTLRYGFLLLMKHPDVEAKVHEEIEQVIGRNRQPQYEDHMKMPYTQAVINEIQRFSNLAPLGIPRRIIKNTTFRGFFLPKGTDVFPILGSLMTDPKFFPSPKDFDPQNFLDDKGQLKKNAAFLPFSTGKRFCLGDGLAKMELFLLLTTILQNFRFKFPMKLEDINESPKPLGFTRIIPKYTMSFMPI
Sequence of rat CYP2C13, Cyp2c13 (gene 171521) (P20814 whole entry, looked up): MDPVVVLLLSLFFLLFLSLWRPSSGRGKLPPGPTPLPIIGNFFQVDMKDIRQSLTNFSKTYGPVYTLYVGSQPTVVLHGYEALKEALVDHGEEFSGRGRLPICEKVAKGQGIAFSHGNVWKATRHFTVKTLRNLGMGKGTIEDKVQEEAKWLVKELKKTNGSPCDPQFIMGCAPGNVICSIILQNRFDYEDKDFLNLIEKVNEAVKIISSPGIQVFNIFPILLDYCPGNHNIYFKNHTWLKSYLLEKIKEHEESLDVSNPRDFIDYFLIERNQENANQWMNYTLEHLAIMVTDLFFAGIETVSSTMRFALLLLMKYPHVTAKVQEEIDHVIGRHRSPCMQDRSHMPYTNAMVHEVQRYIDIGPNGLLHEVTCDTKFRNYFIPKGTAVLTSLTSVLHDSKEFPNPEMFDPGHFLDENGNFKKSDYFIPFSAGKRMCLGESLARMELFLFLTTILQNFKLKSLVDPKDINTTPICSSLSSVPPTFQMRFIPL
Sequence of Tyrosine-protein phosphatase non-receptor type 11 (Homo sapiens) (Q06124 whole entry, looked up): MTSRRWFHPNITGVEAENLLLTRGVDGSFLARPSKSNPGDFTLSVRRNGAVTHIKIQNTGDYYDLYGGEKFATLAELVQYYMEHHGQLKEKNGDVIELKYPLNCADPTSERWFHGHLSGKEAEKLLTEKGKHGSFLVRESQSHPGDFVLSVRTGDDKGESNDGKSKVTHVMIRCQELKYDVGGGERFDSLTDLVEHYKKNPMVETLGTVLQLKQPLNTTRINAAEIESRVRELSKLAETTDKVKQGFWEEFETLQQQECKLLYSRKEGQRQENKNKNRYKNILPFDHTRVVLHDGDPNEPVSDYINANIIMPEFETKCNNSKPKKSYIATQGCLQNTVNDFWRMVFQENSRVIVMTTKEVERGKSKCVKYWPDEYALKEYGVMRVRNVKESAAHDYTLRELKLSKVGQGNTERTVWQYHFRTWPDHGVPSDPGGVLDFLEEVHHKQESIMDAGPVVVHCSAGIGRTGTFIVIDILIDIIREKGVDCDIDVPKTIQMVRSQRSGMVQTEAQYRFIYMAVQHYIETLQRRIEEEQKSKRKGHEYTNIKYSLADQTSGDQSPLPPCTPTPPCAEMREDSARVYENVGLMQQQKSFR

Regarding `COC(=O)c1ccc(C=O)cc1`, in assay [1], the AC50 was 7.79 nM (active).

As to `CCCCCCCCn1sc(Cl)c(Cl)c1=O`, the result in [2], in assay [3] and in assay [4] was inactive.

As for `O=C1c2c(O)ccc(Nc3ccc(CCO)cc3)c2C(=O)c2c([N+](=O)[O-])ccc(O)c21`, the AC50 in [5] was 129 nM (active); in assay [6], 2.37 µM (active); in assay [7], 2.07 µM (active).

As for `CCC(C)CO` (stereo not given), the molecule was classed as inactive in [5].

As for `O=C(c1ccccc1)c1ccc(O)cc1O`, the AC50 in assay [6] is 16.5 µM (active). In assay [8], the molecule was called inactive.

Regarding `CCCCCCCCCCCCCC[P+](CCCC)(CCCC)CCCC`, the AC50 in assay [9] was 20.2 µM (active); in [10], 14.8 µM (active); in assay [11] it was 18.5 µM (active); in assay [12] it was 17.5 µM (active); in assay [13], 11.4 µM (active); in assay [4] it was 5.19 µM (active).

For `Cc1cc(O)c(C(C)(C)C)cc1C(C)(C)C`, the molecule was called inactive in assay [7].

For the molecule `CC1=CC2C3C=CC(C3)C2C1C` (stereo not given), the half-maximal activity concentration (AC50) in [14] is 30.4 µM (active).

For `CC(C)CCCC(C)CCO` (stereo not given), the molecule was classed as inactive in assay [14].

As for `C[C@]12CC[C@H]3C(=CCc4cc(O)ccc43)[C@@H]1CCC2=O`, the result in assay [8] was inactive.
